Source: PubChem (several laboratories)
Hits are enriched below; roughly 5.2% of the tested compounds scored in any of these assays.
SKN-1 inh: inhibitors of C. elegans SKN-1 | C. elegans VP596 Pgst-4::GFP/RFP ratio, acrylamide-induced, 24 h | inhibition, % at 21.8 µM | 0.49% of 360,000 active | AID 624304;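 active = interference check ratio from 0.5 to 1.5 plus GFP to RFP signal ratio inhibition reaching or exceeding a fixed threshold, cut at about 30% in these data, passing the limit was not always enough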
NadD block: inhibitors of Staphylococcus aureus NadD; purified NadD enzyme, colorimetric absorbance read-out; inhibition, % at 20 µM; 0.78% of 360,000 active; in the data active = inhibition above about 26%
Vif imaging: HIV Vif inhibition; AID 602346; inhibition, % at 7.49 µM; 0.35% of 340,000 active; HEK293T cells, Vif self-association by quenched fluorescence, imaging, 24 h; in the data active = inhibition above about 50%, passing the limit was not always enough; inconclusive = no clear call, values can overlap the other calls; inactive = below about 31%
GRIN3A LBD mod: NR3A (human) ligand-binding domain modulation; 2.5% of 340,000 active; NR3A LBD differential scanning fluorimetry, Tm shift; 0% = protein alone, 100% = glycine-bound protein; Tm shift relative to glycine control, % at 25 µM;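 active = melting temperature shift of at least 10% of the positive control shift, at one fixed dose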
SMARCA2 act: SMARCA2 function activation, primary screen; 1% of 370,000 active; MG213 cells, MMTV-luciferase reporter, dexamethasone, overnight; activation, % at 9.1 µM; in the data active = activation above about 7.8%;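 note: 0% = vehicle wells and 100% = reference activator wells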
esBAF inh: blocks esBAF chromatin remodeling in mouse ES cells | Bmi1-luciferase knock-in reporter, 24 h; 100% = twice the neutral-well signal | 2% of 350,000 active | reporter increase, % at 12.5 µM | AID 602393; in the data active = activation above about 40%; inconclusive = no clear call, values can overlap the other calls;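 note: 0% = median of the plate's neutral control wells and 100% = double that signal; a rise in the Bmi1 reporter signal indicates esBAF inhibition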
Numbers without * were called inactive; ? = inconclusive; . = not tested or not shown.

SMILES	SKN-1 inh	NadD block	Vif imaging	GRIN3A LBD mod	SMARCA2 act	esBAF inh
C[C@H](CO)N1C[C@H](C)[C@H](CN(C)Cc2ccc(Oc3ccccc3)cc2)Oc2ccc(NC(=O)C3CC3)cc2CC1=O	.	.	.	.	.	-5.4
C[C@H]1CN([C@@H](C)CO)C(=O)c2cc(NS(=O)(=O)c3cn(C)cn3)ccc2O[C@@H]1CN(C)Cc1ccccc1	.	.	.	.	.	0.0
O=C(Nc1ccccc1)Nc1nc(-c2ccc(F)cc2)cs1	17.0	-2.1	-9.4	6.3	-2.9	.
C=C(C)CSc1nc2ncc(Cl)cc2[nH]1	-0.7	0.0	68.7*	-0.9	0.1	16.7
Cc1ccc(NC(=O)c2cccc(S(=O)(=O)N3CCN(c4ccccc4)CC3)c2)nc1	17.1	2.5	-10.7	27.5*	-0.8	10.3
COc1ccc(NC(=O)Nc2ccc3c(c2)[C@@H]2C[C@H](CC(=O)NCC4CC4)O[C@@H](CO)[C@@H]2O3)cc1	.	.	.	.	.	-2.4
O=c1[nH]c(C2CCCN(S(=O)(=O)c3ccccc3)C2)nc2c1nnn2Cc1ccccc1F (stereo not given)	2.6	7.3	1.2	0.9	0.0	-3.9
COCC(=O)N(C)C[C@@H]1Oc2cc(C3=CCCCC3)ccc2S(=O)(=O)N([C@H](C)CO)C[C@H]1C	.	.	.	.	.	-2.9
CC(=O)c1ccccc1NC(=O)COC(=O)c1c(C)nn(-c2ccccc2)c1C	3.6	-1.1	-1.2	-1.2	1.1	33.1
COc1cc(/C=C2/SC(=S)N(CC(=O)Nc3nc4ccccc4s3)C2=O)cc(OC)c1OC	13.2	35.0*	-2.7	-2.2	-1.3	-4.8
O=C(Nc1ccc(Cl)cc1Cl)c1ccc2ncsc2c1	10.8	-6.3	-2.6	-1.5	4.6	58.8*
COc1cc(NC(=O)C2CCCN(S(=O)(=O)c3ccc4[nH]c(=O)ccc4c3)C2)cc(OC)c1 (stereo not given)	10.7	4.8	2.5	11.9*	-4.8	2.7
Cc1nc(NC(=O)c2csc3ccccc23)sc1C	10.6	-1.8	5.2	28.1*	4.6	-3.0
CCCC(=O)Nc1ccc2c(c1)C(=O)N(C)[C@H]1CC[C@H](CC(=O)N3CCc4ccccc4C3)O[C@H]1CO2	.	.	.	.	.	-1.9
C[C@@H]1CCCCO[C@H](CN(C)CC2CC2)[C@H](C)CN([C@H](C)CO)C(=O)c2cc(NC(=O)C3CCCCC3)ccc2O1	.	.	.	.	.	0.7
COc1ccc(C2(CNC(=O)c3ccc(OC)c([N+](=O)[O-])c3)CCCCC2)cc1OC	-2.1	0.3	3.1	-1.6	-1.5	.
COc1ccc(-c2coc3c(C(=O)NCc4cccs4)cccc23)c(C)c1	11.6	-3.4	-33.0	.	-4.3	-3.8
[N-]=C=C1C(=S)NC(=O)[C@H]([n+]2ccccc2)[C@H]1c1ccc(Cl)cc1	21.8	26.2	-4.1	11.8*	1.3	.
Cc1ccccc1Nc1nc(N)nc(CCl)n1	4.1	-5.0	104.1*	-0.4	-13.0	.
O=C(Nc1ccc(F)c(F)c1)NC1CCCCC1	-8.3	-5.9	-4.2	-2.8	3.8	65.9*
CCNc1c([N+](=O)[O-])c(=O)oc2ccccc12	-0.4	-1.8	-3.7	-2.7	-0.5	.
NS(=O)(=O)c1cccc(NC(=O)c2cc(=O)c3ccccc3o2)c1	14.2	1.6	-8.3	2.5	0.3	4.2
O=C(N/N=C/c1ccc(-c2cccc(C(F)(F)F)c2)o1)c1cccc(F)c1	15.0	3.0	-8.5	10.7*	1.3	1.1
CCOc1ccccc1C(=O)Nc1ccc(S(=O)(=O)N2CCN(C)CC2)cc1	12.9	3.8	0.3	-4.9	-1.2	-1.2
O=c1[nH]c(/C=C/c2ccccc2F)nc2ccccc12	5.6	-0.3	6.4	38.5*	1.4	-27.6
SMILES	SKN-1 inh	NadD block	Vif imaging	GRIN3A LBD mod	SMARCA2 act	esBAF inh
Cn1c(SCc2ccccc2)nnc1-c1cccs1	1.0	-4.5	-4.1	-0.2	3.9	59.2*
Cc1cc(C)c(S(=O)(=O)/N=C2/C=C(Sc3ncn[nH]3)C(=O)c3ccccc32)cc1C	8.4	90.5*	2.7	-28.1	-10.8	.
C=CCN1C(c2ccccc2)=CS/C1=C(\C#N)c1nnc2n1CCCCC2	9.1	2.0	-4.1	-2.9	-2.2	-3.4
Cc1ccccc1CSCC(=O)c1c(N)n(C)c(=O)n(C)c1=O	0.1	1.2	?	10.6*	2.4	26.0
Cc1[nH]c2ccccc2c1C(=O)/C=C/c1ccccc1Cl	11.8	-8.0	2.5	27.2*	-1.4	.
Cc1ccc(NC(C)C(=O)N/N=C/c2c[nH]c3ccccc23)cc1 (stereo not given)	8.3	-2.7	17.1	-5.5	-1.2	-6.7
CO[C@H]1CC[C@H]2CCN(C)C(=O)[C@H](C)CN(C)C(=O)c3cccc(C#N)c3OC[C@H]1O2	.	.	.	.	.	-2.4
COc1ccc(S(=O)(=O)N(C)C[C@H]2Oc3ccc(NC(=O)C4CC4)cc3C(=O)N([C@@H](C)CO)C[C@H]2C)cc1	.	.	.	.	.	-9.7
C[C@H](CO)N1C[C@H](C)[C@@H](CN(C)S(=O)(=O)c2ccc(F)cc2)Oc2ccc(NC(=O)Nc3ccc(C(F)(F)F)cc3)cc2C1=O	11.5	21.9	23.7	10.9*	1.7	-6.4
COc1ccccc1-c1cc(C(F)(F)F)nc(S(=O)(=O)CCCC(=O)NC(C)C)n1	-4.3	-0.6	?	1.7	4.0	.
O=C(C[C@@H]1CC[C@@H](NC(=O)c2cccc(F)c2)[C@@H](CO)O1)NCc1ccccc1	.	.	.	.	.	-2.5
Cc1cc(C(=O)CN2C(=O)NC3(CCCCC3)C2=O)c(C)n1Cc1ccc2c(c1)OCO2	-5.8	-2.7	.	-1.6	-2.2	50.7*
COc1ccc(NC(=O)C2CCCN2S(=O)(=O)c2ccc3c(c2)CCC(=O)N3)c(OC)c1 (stereo not given)	5.6	-0.7	-4.9	-3.1	7.9*	-12.2
O=C(Nc1sc2c(c1C(=O)c1ccc(Cl)cc1)CCCC2)c1cccnc1	35.3*	12.7	-5.5	1.2	-2.0	4.3
Cc1noc(C)c1NC(=O)N(C)C[C@@H]1Oc2c(NC(=O)Nc3ccc(F)cc3)cccc2C(=O)N([C@H](C)CO)C[C@@H]1C	.	.	.	.	.	0.5
Cc1ccc(NC(=O)C2CCN(S(=O)(=O)c3ccc4c(c3)NC(=O)C(C)S4)CC2)cc1Cl (stereo not given)	1.1	20.1	-20.0	10.1*	-8.8	-22.1
NNC(=O)c1cccc(S(=O)(=O)Nc2cccc(C(F)(F)F)c2)c1	17.3	2.3	-2.1	0.5	2.4	-3.8
CCOc1ccc(/C=N/NC(=O)c2ccccc2NC(=O)c2ccc(OC)cc2)cc1	-0.4	11.3	-7.0	15.0*	2.1	.
COc1cc(/C=N/N=C(\N)c2nonc2N)ccc1O	16.0	-2.1	6.4	2.8	2.4	.
O=S(=O)(c1ccc2ccccc2c1)N1CCN(C(=S)Nc2ccc(F)cc2)CC1	4.5	-0.6	0.2	2.7	-4.0	.
CCNC(=O)C[C@H]1CC[C@H]2[C@@H](COC[C@@H](O)CN2C(=O)Nc2ccc(Cl)c(Cl)c2)O1	.	.	.	.	.	5.0
CC(/C=N/Nc1ncc(C)c(=O)[nH]1)=C\c1ccccc1	41.4*	1.5	3.4	0.7	0.2	.
CC1(C)SC(=S)N(NC(=O)Nc2ccccc2)C1N(O)C(=O)Nc1cccc2ccccc12 (stereo not given)	13.0	0.8	1.4	21.0*	0.3	.
Cc1ccc(C(=O)N/C(=C/c2ccco2)C(=O)NCc2ccco2)cc1	3.5	6.8	-11.2	-1.2	-0.3	-10.1
